The values that follow come from PubChem BioAssay (EPA / NIEHS).

The structures appear in SMILES notation. Results filed as inconclusive are left out. The source made the active and inactive calls. The calls were made as follows, unless noted: active = hit-call score of the fitted dose curve at least 0.9, where 1 is the maximum; inactive = score below 0.9.

Assay [1] addresses Nucleoli Translocation, AR (gene 367) (UniProt P10275). Briefly: UPITT_HCI_U2OS_AR_TIF2_Nucleoli_Antagonist: University of Pittsburgh U2OS Androgen Receptor-Transcriptional Intermediary Factor 2 (AR-TIF2) Antagonism High Content Imaging Assay for Nucleoli Translocation (AID 2283997; active = hit-call score of the fitted dose curve at least 0.9, where 1 is the maximum). The gist of the method:
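An antagonist-mode imaging screen: engineered U2OS (AR-RFP, TIF2-GFP) exposed to 20 uM compound, 0.2% DMSO. Activity reflects nucleolar red fluorescence change relative to DHT baseline.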

Assay [2] shares this target. Briefly: UPITT_HCI_U2OS_AR_TIF2_Nucleoli_Agonist: University of Pittsburgh U2OS Androgen Receptor-Transcriptional Intermediary Factor 2 (AR-TIF2) Agonism High Content Imaging Assay for Nucleoli Translocation (AID 2283998; active = hit-call score of the fitted dose curve at least 0.9, where 1 is the maximum). The procedure, abridged: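 Red-tagged human androgen receptor co-expressed with GFP-tagged TIF2 serves as the binding reporter. Primary testing used 20 uM final (0.2% DMSO); follow-up dose response covered 0.195 to 50 uM final (0.5% DMSO).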

The target in assay [3] is Ratio of Nucleoli Translocation and Cytoplasm, AR (gene 367) (UniProt P10275). Description: UPITT_HCI_U2OS_AR_TIF2_Nucleoli_Cytoplasm_Ratio_Antagonist: University of Pittsburgh U2OS Androgen Receptor-Transcriptional Intermediary Factor 2 (AR-TIF2) Antagonism High Content Imaging Assay for Ratio of Nucleoli Translocation and Cytoplasm (AID 2283999; active = hit-call score of the fitted dose curve at least 0.9, where 1 is the maximum;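 also: antagonists lower the DHT-driven ratio of nucleolar to cytoplasmic red signal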). The gist of the method:
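High-content imaging of red fluorescence ratio, nucleoli versus cytoplasm, in U2OS expressing AR-RFP and TIF2-GFP, fitted relative to DHT. Compounds tested once at 20 uM final, then 0.195 to 50 uM final in serial dilution.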

Assay [4] shares this target. Description: UPITT_HCI_U2OS_AR_TIF2_Nucleoli_Cytoplasm_Ratio_Agonist: University of Pittsburgh U2OS Androgen Receptor-Transcriptional Intermediary Factor 2 (AR-TIF2) Agonism High Content Imaging Assay for Ratio of Nucleoli Translocation and Cytoplasm (AID 2284000; active = hit-call score of the fitted dose curve at least 0.9, where 1 is the maximum;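 also: hits raise the red nucleolar to cytoplasm ratio above vehicle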). The procedure, abridged:
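Primary screen at 20 uM final (0.2% DMSO), then triplicate confirmation and dose-response from 0.195 to 50 uM final (0.5% DMSO). Cells: U2OS with AR-RFP and TIF2-GFP. Endpoint is the nucleoli/cytoplasm red-fluorescence ratio, gain-of-signal vs DMSO.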

The nature of assay [5]: CCTE_Harrill_HTTr_Viability_MCF7: CCTE's 6-hour Cell Viability Assessment for the High-Throughput Transcriptomics (HTTr) Platform, in MCF-7 cells cultured in DMEM + 10% fetal bovine serum, Harrill Lab (AID 2284010). The gist of the method:
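Propidium iodide exclusion, imaged by high-content analysis, gauged viability after a six-hour exposure across eight concentrations. Cells were MCF-7 grown in DMEM with 10% fetal bovine serum; fits run in both directions against DMSO.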

A short description of assay [6]: CCTE_Harrill_HTTr_Apoptosis_MCF7: CCTE's 6-hour Apoptosis Assessment for the High-Throughput Transcriptomics (HTTr) Platform, in MCF-7 cells cultured in DMEM + 10% fetal bovine serum, Harrill Lab (AID 2284011). The gist of the method:
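Cells are dosed with test chemicals at eight concentrations and imaged 6 hours later for caspase-3/7 activity using a green fluorogenic detection reagent. Activity is fitted in both directions against DMSO controls.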

Assay [7] in a line: CCTE_Simmons_MITO_basal_resp_rate: CCTE's HepG2 Seahorse XF Respirometric Screening Assay at Basal Respiratory State, Simmons Lab (AID 2284001). The following applies: actives raise or lower the signal. The gist of the method: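 Readout is oxygen consumption rate after test compound injection, measured by Seahorse XF in HepG2 cells. Seven concentrations from 125 nM up to 100 uM final are tested, and activity in either direction is fitted against DMSO.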

A short description of assay [8]: CCTE_Simmons_MITO_max_resp_rate: CCTE's HepG2 Seahorse XF Respirometric Screening Assay at Maximal Respiratory State [uncoupled], Simmons Lab (AID 2284002). The following applies: actives raise or lower the signal. The gist of the method: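 Maximal respiration in HepG2 cells is recorded as OCR by Seahorse XF following FCCP injection. Compounds span 125 nM–100 uM final; activity is called in either direction against DMSO.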

Assay [9] can be described thus: CCTE_Simmons_MITO_inhib_resp_rate: CCTE's HepG2 Seahorse XF Respirometric Screening Assay at Inhibited Respiratory State [full ETC block], Simmons Lab (AID 2284006). The following applies: actives raise or lower the signal. The gist of the method: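 This endpoint is the respiration rate remaining after rotenone/antimycin A block, in HepG2 cells on a Seahorse XF96. Chemicals spanned 125 nM–100 uM final, in three biological replicates. OCR was read every 6 minutes for 72 minutes and compared with DMSO vehicle.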

The nature of assay [10]: CCTE_Simmons_MITO_viability: CellTiter-Glo Viability Assessment for CCTE's HepG2 Seahorse XF Respirometric Screening Assay [post-hoc], Simmons Lab (AID 2284007; active = hit-call score of the fitted dose curve at least 0.9, where 1 is the maximum). The procedure, abridged: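 Luciferase-coupled ATP read-out after the Seahorse run: HepG2 cells treated 90 minutes with test chemical, 7-point series of 125 nM–100 uM final, in triplicate biological runs. Vehicle DMSO; dichlone as positive control over 8 concentrations.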

The nature of assay [11]: CCTE_Shafer_MEA_acute_spike_number: CCTE's Neural Acute Assay for Total Number of Spikes, Shafer Lab (AID 2284008).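 As to AC50: curve fitted for decrease in spike count so AC50 reflects inhibitors.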 The gist of the method: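 Cortical neurons from rat, matured to DIV 13 or 15 on microelectrode arrays, are recorded at 37 C before and during 40-min exposure to 0.03-40 uM compound. Wells need >/= 10 active electrodes.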
Assay [12] can be described thus: CCTE_Shafer_MEA_acute_firing_rate_mean: CCTE's Neural Acute Assay for Mean Firing Rate, Shafer Lab (AID 2284009).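 Also: analyzed for loss of signal so actives lower firing rate relative to DMSO.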 The gist of the method: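 Spontaneous spiking of primary rat cortical networks, DIV 13/15, 37 C. Compound 0.03-40 uM, n ≥3 wells; 40 min baseline vs 40 min treated. Endpoint fitted in loss-of-signal direction against DMSO.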
Assay [13] is described as follows: CCTE_Harrill_HTTr_CellCount_MCF7: CCTE's Cell Proliferation Assessment for the High-Throughput Transcriptomics (HTTr) Platform, Harrill Lab (AID 2284012; active = hit-call score of the fitted dose curve at least 0.9, where 1 is the maximum;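 also: cells exposed to compound for six hours; intended direction is loss of nuclei count meaning fewer cells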). The gist of the method: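 Cell count from high-content imaging of Hoechst-labeled nuclei serves as viability/growth readout. Chemicals were applied to MCF-7 cells in eight concentrations for six hours, with fitting in both directions relative to DMSO.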

Assay [14] is described as follows: CCTE_Shafer_MEA_acute_burst_number: CCTE's Neural Acute Assay for Single-Electrode Bursts, Shafer Lab (AID 2284013). The gist of the method:
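Burst totals were derived with adaptive spike detection (8x rms threshold) on filtered signals from rat cortical cultures; change relative to pre-treatment baseline after 40-min compound exposure (0.03-40 uM) was fitted in the negative direction against DMSO.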

Assay [15] can be described thus: CCTE_Shafer_MEA_acute_burst_duration_mean: CCTE's Neural Acute Assay for Mean Burst Duration, Shafer Lab (AID 2284014).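 Also: hits are decreases in mean burst duration relative to DMSO controls.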 The procedure, abridged: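 Acute exposure of mature rat cortical networks (DIV 13 or 15) grown on microelectrode arrays to 0.03-40 uM compound. Mean burst duration compared with the 40-min pre-dose baseline over a 40-min post-dose recording at 37 C.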

The nature of assay [16]: CCTE_Shafer_MEA_acute_per_burst_spike_number_mean: CCTE's Neural Acute Assay for Average Number of Spikes Per Burst, Shafer Lab (AID 2284015).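 Also: hits are decreases in mean spikes per burst versus baseline.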 The gist of the method:
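Percent change in mean spikes per single-electrode burst is compared between a 40 min baseline and a 40 min recording with compound (0.03-40 uM). Cultures were rat cortical neurons on MEA plates at DIV 13 or 15, recorded at 37 C, with DMSO as the negative control.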

The nature of assay [17]: CCTE_Shafer_MEA_acute_interburst_interval_mean: CCTE's Neural Acute Assay for Mean Interburst Interval, Shafer Lab (AID 2284016).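 Also: percent change of mean interburst interval versus each well's own pre-dose baseline; curves fitted for decrease in interburst interval relative to DMSO.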 The procedure, abridged:
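Percent change in mean single-electrode interburst interval was calculated per well from 40 min recordings before and after compound (0.03-40 uM). Recordings were made at 37 C on rat cortical cultures at DIV 13 or 15, with spikes detected at 8x rms threshold.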

Assay [18] in a line: CCTE_Harrill_HTTr_Apoptosis_PRF_DMEM_6hr: (Pilot) CCTE's 6-hour Apoptosis Assessment for the High-Throughput Transcriptomics (HTTr) Platform, in MCF-7 cells cultured phenol red-free DMEM + 10% charcoal-stripped fetal bovine serum, Harrill Lab (AID 2283984). The procedure, abridged: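 Caspase-3/7 activity (CellEvent Green) read by high-content imaging 6 h after dosing, eight concentrations. Cells: MCF-7, phenol red-free DMEM with 10% charcoal-stripped serum. Curves fit both directions against DMSO.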

Assay [19] is described as follows: CCTE_Harrill_HTTr_Apoptosis_PRF_DMEM_24hr: (Pilot) CCTE's 24-hour Apoptosis Assessment for the High-Throughput Transcriptomics (HTTr) Platform, in MCF-7 cells cultured in phenol red-free DMEM + 10% charcoal-stripped fetal bovine serum, Harrill Lab (AID 2283986). The procedure, abridged: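 Eight concentrations tested for 24 h on MCF-7 grown in charcoal-stripped serum, phenol red-free DMEM. High content imaging of CellEvent Caspase 3/7 Green signal gives apoptosis read-out, fitted both ways relative to DMSO.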

In a further assay the test system is DIO1 (gene 1733). Description: CCTE_GLTED_hDIO1: CCTE's human Deiodinase 1 (DIO1) Inhibition Assay, Great Lakes Toxicology and Ecology Division (GLTED) Lab (AID 2283987; active = hit-call score of the fitted dose curve at least 0.9, where 1 is the maximum;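 also: isolated human DIO1 enzyme in a cell-free setup rather than cells; enzyme activity read as free iodide liberated from substrate via Sandell-Kolthoff colorimetry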). The gist of the method:
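Cell-free hDIO1 assay, triplicate plates. Absorbance of the Sandell-Kolthoff reaction reports enzyme-liberated iodide; iodinated chemicals or nitrite, iron and thiocyanate may interfere.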

By AC50 is commonly meant the concentration giving half of the maximal activity seen.

Chain of Nucleoli Translocation, AR (gene 367) (P10275 whole entry, looked up): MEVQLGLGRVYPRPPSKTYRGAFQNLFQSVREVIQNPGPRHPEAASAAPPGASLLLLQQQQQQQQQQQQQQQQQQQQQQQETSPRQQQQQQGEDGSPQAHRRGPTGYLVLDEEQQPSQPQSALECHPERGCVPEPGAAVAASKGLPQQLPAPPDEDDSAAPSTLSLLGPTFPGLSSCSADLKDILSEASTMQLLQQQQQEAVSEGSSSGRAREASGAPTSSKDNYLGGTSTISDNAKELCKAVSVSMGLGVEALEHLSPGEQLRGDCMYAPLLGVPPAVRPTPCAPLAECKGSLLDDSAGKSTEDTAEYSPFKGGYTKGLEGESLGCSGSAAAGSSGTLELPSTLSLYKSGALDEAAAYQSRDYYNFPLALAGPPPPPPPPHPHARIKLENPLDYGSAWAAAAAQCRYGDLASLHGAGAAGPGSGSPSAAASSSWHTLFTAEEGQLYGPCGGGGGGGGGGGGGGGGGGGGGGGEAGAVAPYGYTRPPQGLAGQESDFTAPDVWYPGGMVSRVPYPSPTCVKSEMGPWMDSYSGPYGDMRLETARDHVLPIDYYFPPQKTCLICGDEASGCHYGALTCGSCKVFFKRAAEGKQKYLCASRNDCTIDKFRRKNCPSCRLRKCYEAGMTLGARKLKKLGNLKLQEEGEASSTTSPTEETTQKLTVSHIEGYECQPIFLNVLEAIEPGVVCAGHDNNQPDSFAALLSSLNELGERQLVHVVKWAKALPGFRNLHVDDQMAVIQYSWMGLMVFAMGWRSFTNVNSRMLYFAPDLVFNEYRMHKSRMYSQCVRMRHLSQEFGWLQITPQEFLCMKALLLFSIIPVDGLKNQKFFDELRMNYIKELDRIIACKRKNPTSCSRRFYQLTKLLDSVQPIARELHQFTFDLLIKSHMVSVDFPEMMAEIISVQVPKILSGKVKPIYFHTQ
Chain of Ratio of Nucleoli Translocation and Cytoplasm, AR (gene 367) (P10275 whole entry, looked up): as above

In the case of `CCOc1ccc2c(c1)C(C)=CC(C)(C)N2`, the AC50 in assay [1] was 50 µM (active). The call in [2], in assay [3], in assay [4], in [5] and in assay [6] was inactive.

With `COc1cc(-c2nc(NC(=O)c3cc4cc(C)cc(C)c4n3CC(=O)O)sc2CCC2CCCCC2)c(OC)cc1Cl`, the AC50 in [1] is 11.4 µM (active). The outcome in [2], in [3], in assay [4], in assay [5] and in assay [6] was inactive.

As to `CN[C@H]1CC[C@@H](c2ccc(Cl)c(Cl)c2)c2ccc(S(N)(=O)=O)cc21`, the half-maximal activity concentration (AC50) was 50 µM (active) in assay [1], 12.8 µM (active) in assay [2], 25.6 µM (active) in assay [7] and 20 µM (active) in assay [16]. Also, the result in [3], in assay [4], in [8], in assay [9], in [10] and in assay [11] was inactive. For the same molecule, the result in assay [12], in [5], in assay [6], in assay [13], in assay [14] and in assay [15] was inactive. Besides, the molecule was classed as inactive in assay [17].

For `CCOC(=O)C(C)(C)Oc1ccc(Cl)cc1`, the result in assay [18], in assay [19], in assay [11], in [12], in assay [5] and in assay [6] was inactive. Further, the result in [14], in [15], in assay [16] and in assay [17] was inactive.

In the case of `COc1cc(/C=C/C(=O)CC(=O)/C=C/c2ccc(O)c(OC)c2)ccc1O`, the call in [2], in [4], in assay [5], in assay [6] and in [13] was inactive. In addition, the half-maximal activity concentration (AC50) in assay [3] was 5.79 µM (active).

For `COc1cc(C=O)ccc1O`, the outcome in [1], in assay [2], in [3], in assay [5], in [6] and in assay [13] was inactive.

Regarding `CCCCCCCCCCC`, the outcome in [1], in assay [4], in assay [5], in [6] and in assay [13] was inactive.

Regarding `Cc1cc(NC(=O)C(=O)O)cc(C)c1Oc1ccc(O)c2c1CCC2`, the outcome in assay [3], in assay [4], in [5] and in [6] was inactive.

With `O=C(O)Cc1ccccc1Nc1c(Cl)cccc1Cl`, the outcome in [1], in [2], in [3], in [4], in assay [5] and in assay [6] was inactive. In assay [13], the result was inactive.

`Cc1cc(=O)[nH]c(=S)[nH]1`: in the assay with DIO1 (gene 1733), the concentration at half-maximal activity (AC50) was 16.4 µM (active). The outcome in assay [5], in assay [6] and in assay [13] was inactive.

Regarding `COc1ccc(C)cc1N`, the result in [1], in assay [3], in [5], in assay [6] and in assay [13] was inactive.

In the case of `CC(C)(C)c1cc(O)c(C(C)(C)C)cc1O`, the outcome in assay [1], in assay [2], in assay [4], in assay [9], in [10] and in assay [5] was inactive. Besides, the outcome in assay [6], in assay [14] and in [16] was inactive. Further, the concentration at half-maximal activity (AC50) was 18.3 µM (active) in assay [7]; 36.7 µM (active) in assay [8]; 25.9 µM (active) in assay [11]; 25.9 µM (active) in [12]; 29.4 µM (active) in assay [15]; 31.4 µM (active) in assay [17].

As to `Cc1ccc(N(C)C)cc1`, the outcome in assay [1], in assay [2], in assay [3] and in [4] was inactive.

As for `CCCCCC(=O)O`, the outcome in assay [2], in [5] and in [6] was inactive.

With `Cc1cccc([N+](=O)[O-])c1C`, the result in assay [1], in assay [3], in assay [4], in [5], in [6] and in assay [13] was inactive.

`CC(=O)Oc1ccccc1C(=O)O`: the outcome in [2], in assay [4], in [11], in assay [12], in assay [5] and in assay [6] was inactive. The outcome in assay [14], in assay [15], in assay [16] and in assay [17] was inactive.

Regarding `CNC(=O)[C@H]1O[C@@H](n2cnc3c(NCc4cc(Cl)ccc4OCc4cc(C)no4)ncnc32)[C@H](O)[C@@H]1N`, the call in [1], in assay [2], in [3], in [4], in assay [5] and in [6] was inactive. For the same molecule, the call in assay [13] was inactive.
